High-throughput results from PubChem BioAssay.
The list is not random: actives were taken first. Their share in the collection is about 4.1%.
ssDAF12 agonist = S. stercoralis DAF-12 nuclear receptor activators, primary screen, cell-based, luminescence, HEK293, GRIP1 co-expression, lit1-tk-luc; HEK293 ssDAF-12/GRIP1 lit1-tk-luc reporter; % of 3 µM dafachronic acid response; activation, % at 6.8 µM; 370,000 tested, 1% active; AID 652126, 2013;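 active = activation above the mean over all tested compounds plus 3 SD, cut at about 0.9% in these data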
hcDAF-12 act = H. contortus DAF-12 nuclear receptor activators, primary screen, cell-based, luminescence, HEK293, lit1-tk-luc reporter. HEK293 hcDAF-12 lit1-tk-luc reporter; 0% DMSO, 100% Δ7-dafachronic acid. activation, % at 6.8 µM. AID 652067, 2013. 370,000 tested, 1.4% active;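 active = activation above the mean of all tested compounds plus 3 SD, cut at about 5.5% in these data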
DAX1 inh-1 = DAX1 (NR0B1) inhibitors, primary screen, cell-based, HEK293, Gal4-DAX1, luciferase luminescence. 340,000 tested, 0.99% active. Nuclear receptor subfamily 0 group B member 1 (Homo sapiens), P51843. HEK293 Gal4-DAX1 luciferase reporter. AID 504766, 2011. inhibition, % at 6.75 µM;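 active = inhibition above the mean over all tested compounds plus 3 SD, cut at about 4.2% in these data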;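 also: inhibition shows as a rise in luminescence from relieved DAX1 repression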
Target sequence (P51843 207-470 limits assumed): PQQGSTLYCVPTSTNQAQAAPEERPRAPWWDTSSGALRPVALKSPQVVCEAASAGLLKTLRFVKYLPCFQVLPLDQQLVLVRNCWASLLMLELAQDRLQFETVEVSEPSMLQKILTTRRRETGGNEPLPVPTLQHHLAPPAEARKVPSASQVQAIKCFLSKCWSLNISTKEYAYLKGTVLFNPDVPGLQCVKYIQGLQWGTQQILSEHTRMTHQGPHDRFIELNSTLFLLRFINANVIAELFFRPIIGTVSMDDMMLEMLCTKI
DAX1 inh-2 = DAX1 (NR0B1) inhibitors on StAR promoter, primary screen, cell-based, luminescence, SF-1 (NR5A1), full-length DAX-1. HEK293T StAR-luciferase reporter, SF-1/DAX-1 repression relief. inhibition, % at 6.8 µM. 370,000 tested, 1.1% active. AID 652010, 2013;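 active = inhibition above the mean over all tested compounds plus 3 SD, cut at about 3.6% in these data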;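 also: higher inhibition means more luminescence from relief of DAX-1 repression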
hgDAF-12 ag = H. glycines DAF-12 receptor agonists, primary screen, cell-based, luminescence, HEK293, GAL4 fusion, UAS-luciferase | Nuclear hormone receptor DAF-12 (Heterodera glycines), GAL4 fusion | HEK293 GAL4-hgDAF12 UAS-luciferase reporter, agonist luminescence; normalized to butyrate control | activation, % at 6.8 µM | 370,000 tested, 1.8% active;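 active = activation above a cutoff set at the mean of all screened compounds plus 3 SD, cut at about 10% in these data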
A number is an active result.

For CC(C)CN1C(=O)[C@@]2(CC(=O)N(C)C2c2ccccc2)c2cc(-n3cc(CCCC#N)nn3)ccc21 (some centres undefined) the results were ssDAF12 agonist inactive, hcDAF-12 act inactive, DAX1 inh-2 inactive and hgDAF-12 ag inactive.
CCC(=O)N(Cc1ccccc1)c1ccccc1C(=O)Nc1cc(OC)ccc1OC was read as ssDAF12 agonist inactive, hcDAF-12 act inactive, DAX1 inh-2 inactive and hgDAF-12 ag inactive.
`CCOC(=O)c1cc(C(=O)Nc2ccc(C)c(F)c2)nn1C` gave ssDAF12 agonist inactive, hcDAF-12 act inactive, DAX1 inh-1 inactive, DAX1 inh-2 inactive and hgDAF-12 ag 10.7.
CC1Oc2ccccc2OC1C(=O)Nc1ccccn1 (centres undefined) was read as ssDAF12 agonist inactive, hcDAF-12 act 6.3, DAX1 inh-1 inactive, DAX1 inh-2 inactive and hgDAF-12 ag inactive.
CCc1ccc2c(c1)NC(=O)C2(C)Cc1ccc(Cl)s1 (centres undefined) was read as ssDAF12 agonist inactive, hcDAF-12 act inactive, DAX1 inh-2 inactive and hgDAF-12 ag inactive.
Screening Cc1ccc(OCCn2c(CCNC(=O)C3CCCCCC3)nc3ccccc32)cc1 returned ssDAF12 agonist inactive, hcDAF-12 act inactive and hgDAF-12 ag inactive.
For COC(=O)c1ccc2nc(-c3ccc(F)cc3)c(CC3CCCCC3)n2c1 the results were ssDAF12 agonist 1.1, hcDAF-12 act inactive, DAX1 inh-2 inactive and hgDAF-12 ag inactive.
`CC(=O)Nc1ccc(S(=O)(=O)Nc2nc3ccccc3s2)cc1` gave ssDAF12 agonist inactive, hcDAF-12 act inactive, DAX1 inh-1 inactive, DAX1 inh-2 inactive and hgDAF-12 ag inactive.
`COc1ccc2c(c1)CNC2CS(=O)(=O)NCCc1ccccc1` (centres undefined) gave ssDAF12 agonist inactive, hcDAF-12 act inactive, DAX1 inh-2 inactive and hgDAF-12 ag inactive.
For CN(C)CCCN(C(=O)c1ccc(S(=O)(=O)N(C)C)cc1)c1nc2cc3c(cc2s1)OCO3 the results were ssDAF12 agonist 1.5, hcDAF-12 act inactive, DAX1 inh-1 inactive, DAX1 inh-2 inactive and hgDAF-12 ag inactive.
O=C(CSc1ncccc1-c1nc2ccccc2[nH]1)NCc1ccco1 was read as ssDAF12 agonist inactive, hcDAF-12 act inactive, DAX1 inh-1 inactive, DAX1 inh-2 inactive and hgDAF-12 ag inactive.
`O=c1c2c(nc3cc(-c4ccc(Cl)cc4)[nH]n13)CCS2` gave ssDAF12 agonist inactive, hcDAF-12 act inactive, DAX1 inh-1 inactive, DAX1 inh-2 inactive and hgDAF-12 ag 11.0.
CC(=O)Nc1cccc(-c2nc3ccccc3s2)c1 was read as ssDAF12 agonist inactive, hcDAF-12 act inactive, DAX1 inh-1 inactive, DAX1 inh-2 inactive and hgDAF-12 ag 11.3.
`c1ccc(-c2ccc(C3=Nn4c(nnc4-c4ccccn4)SC3)cc2)cc1` gave ssDAF12 agonist inactive, hcDAF-12 act inactive, DAX1 inh-2 inactive and hgDAF-12 ag inactive.
For CCN(CC)C(=O)Oc1ccc2cc(Br)ccc2c1 the results were ssDAF12 agonist inactive, hcDAF-12 act 6.3, DAX1 inh-1 inactive, DAX1 inh-2 inactive and hgDAF-12 ag inactive.
Screening Nc1nc2c(ncn2[C@@H]2O[C@H](C(=O)N[C@H](Cc3ccccc3)C(=O)NCc3ccccc3)[C@@H](O)[C@H]2O)c(=O)[nH]1 returned ssDAF12 agonist inactive, hcDAF-12 act inactive, DAX1 inh-2 inactive and hgDAF-12 ag inactive.
For CN1C(=O)c2cc(NC(=O)Nc3ccccc3)ccc2OC[C@H]2O[C@@H](CC(=O)NCC(F)(F)F)CC[C@@H]21 the results were ssDAF12 agonist inactive, hcDAF-12 act inactive, DAX1 inh-2 inactive and hgDAF-12 ag inactive.
`Cc1ccc(C(=O)NNC(=S)Nc2cccc3ccccc23)s1` gave ssDAF12 agonist 1.2, hcDAF-12 act 6.3, DAX1 inh-1 inactive, DAX1 inh-2 inactive and hgDAF-12 ag inactive.
Screening COCCNC(=O)c1ccc(NS(=O)(=O)c2ccc3[nH]c(=O)[nH]c3c2)cc1 returned ssDAF12 agonist inactive, hcDAF-12 act inactive, DAX1 inh-1 inactive, DAX1 inh-2 inactive and hgDAF-12 ag inactive.
`CCOC(=O)C1(Cc2cccc(OC)c2)CCCN(C(=O)CNC(C)=O)C1` (centres undefined) gave ssDAF12 agonist inactive, hcDAF-12 act inactive, DAX1 inh-1 inactive, DAX1 inh-2 inactive and hgDAF-12 ag 13.
